Reference: the supplement of paper PMC6805474

What follows are molecules tested on Schistosoma mansoni schistosomula (Liberian) (assay: drug effect (1 - score/DMSO control score) (fraction); higher = more antischistosomal effect, active = 0.5 or more; extreme values may be limits of the assay). Settings: 72 h; 10 µM.
Method in brief: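 A plate was valid only if its 0.1% DMSO wells averaged a score of at least 2. Those wells ran beside duplicate wells in which 50 Liberian-strain Schistosoma mansoni schistosomula each, transformed mechanically from cercariae and pre-incubated at least 12 h, met 10 µM compound in Medium 199 with 5% FCS at 37 °C, 5% CO2. Scoring was visual at 10× at 24, 48 and 72 h, from 3 (normal) to 0 (dead) in quarter-point steps. Drug effect was derived from the mean test-well score against the mean DMSO-well score, with negatives set to zero.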

SMILES	drug effect
Nc1ccc2ncnc(Nc3ccc(OCc4cccc(F)c4)c(Cl)c3)c2c1	0.879 (active)
COc1cccc(-c2nc3c(N4CCCC4)cccc3n2CC2CCCN2)n1 (stereo not drawn)	0.75 (active)
O=C(Nc1ccccc1)c1ccc(-c2cc3ccncc3cc2OC2CCNCC2)s1	0.455 (inactive)
O=C(NC1CC1)c1ccc(N2CCC(Cc3ccccc3)CC2)nc1	0.167 (inactive)
O=C(NCCc1ccn(-c2ccccc2)n1)C1CCCCC1	0.0526 (inactive)
O=C(NCc1cc(Cl)cc(Cl)c1)c1c(C(F)(F)F)nc2ccccn12	0.312 (inactive)
Oc1c(I)cc(I)c2cccnc12	0.333 (inactive)
CC(C)C(Oc1cccc2ccccc12)C(=O)O (stereo not drawn)	0.0556 (inactive)
Cc1cc(O)nc(-n2nc(C)cc2C)n1	0.576 (active)
Cc1nc(-c2cccc(NCc3ccccc3)c2)[nH]c1C	0.25 (inactive)
COc1cc(CN2CCC3(C=Cc4ccccc43)CC2)cc2c1OCO2	0.273 (inactive)
NCCC(O)C(=O)N[C@@H]1C[C@H](N)[C@@H](OC2O[C@H](CN)[C@@H](O)[C@H](O)[C@H]2O)[C@H](O)C1OC1O[C@H](CO)[C@@H](O)[C@H](N)[C@H]1O (stereo partly drawn)	< 0 (inactive)
N=C(N)Nc1ccc(-c2ccc(-c3ccc(N=C(N)N)c(Cl)c3)o2)cc1Cl	0.0625 (inactive)
CN1CCN(CCCOc2ncc(Nc3ncc(-c4ccc(C(F)(F)F)c(F)c4)nc3C(N)=O)cn2)CC1	1 (active)
NCC(=O)N1CCn2c(nc(-c3ccccc3)c2Nc2ccc3c(c2)OCO3)C1	0.688 (active)
O=C(c1ccc(NCCO)cc1)C1C[C@H]1c1ccc(Cl)cc1 (stereo partly drawn)	0.625 (active)
CC(=O)NCC1CN(c2ccc(-c3ccc(CNCc4cn[nH]n4)cc3)c(F)c2)C(=O)O1 (stereo not drawn)	< 0 (inactive)
CCOc1ccc(-c2nc(NC(=O)CS(=O)(=O)c3ccccc3)sc2C)cc1	0.111 (inactive)
O=C(c1ccco1)N(CCCn1ccnc1)c1nc2c(Cl)cccc2s1	0.4 (inactive)

SMILES	drug effect
CN1CCC(c2cc(-c3ccncc3)c(-c3ccc(F)cc3)[nH]2)CC1	0.111 (inactive)
CCCn1c(NC(=O)c2ccc3ccccc3n2)nc2ccccc21	0.312 (inactive)
Nc1ncnc2c1ncn2C[C@@H](O)[C@@H](O)C(=O)O	0.222 (inactive)
CC(C)=CCC/C(C)=C\CNCCNC1C2CC3CC(C2)CC1C3 (stereo not drawn)	1 (active)
COc1ccc2nc(C)cc(OCC(=O)NCc3ccccc3)c2c1	< 0 (inactive)
CN(C)c1cc(NC(=O)Nc2ccccc2)c2ccccc2n1	0.455 (inactive)
Cc1ccc(-c2nc(CN(Cc3ccccn3)C(C)C)cs2)o1	0.389 (inactive)
NC(=O)c1cc(Br)ccc1OCCOc1ccccc1	< 0 (inactive)
C[C@H]1c2cccc(O)c2C(=O)C2=C(O)[C@]3(O)C(=O)C(C(N)=O)=C(O)[C@@H](N(C)C)[C@@H]3[C@@H](O)[C@@H]21	0.222 (inactive)
Cc1nc(-c2ccccn2)nc(N(C)CCc2ccccc2)c1Cl	0.697 (active)
OC[C@H]1O[C@@H](n2c3ccc(Cl)cc3c3c(-c4cc5ccccc5o4)ncnc32)C(O)[C@H]1O (stereo partly drawn)	< 0 (inactive)
O=C(NCc1ccco1)N1CCN(Cc2ccc(Cl)s2)CC1	0.345 (inactive)
CC(=O)NCC1CN(c2ccc(-c3ccc(CO)cc3)c(F)c2)C(=O)O1 (stereo not drawn)	0.0625 (inactive)
CCC(C)NC(=O)c1ccc(NC(=O)C2(c3ccccc3)CCCC2)cc1 (stereo not drawn)	0.0303 (inactive)
Nc1ncc(Br)cc1-c1nc2cc(Cl)cnc2[nH]1	0.188 (inactive)
COc1ccc(C2=NN(C3CCCCCC3)C(=O)[C@@H]3CC=CC[C@H]23)cc1OCCCCOc1ccc(-c2nn[nH]n2)cc1	0.667 (active)
CC(C)(C)OC(=O)N1CCN(c2nccc(-c3ccc(-c4ccc(Cl)cc4)s3)n2)CC1	0.182 (inactive)
O=C(OCc1ccccc1)N1CCC(c2cc(-c3ccncc3)c(-c3ccc(F)cc3)[nH]2)CC1	0.188 (inactive)
CC(C)NCC(=O)Nc1cccc(C(=O)Nc2cccc(C(F)(F)F)c2)c1	0.375 (inactive)
